Data as given in PubChem BioAssay AID651702 (NMMLSC, 2012).
The campaign covered roughly 360,000 compounds. About 2,400 (0.67%) were called active.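 How the source made its calls: active means inhibition above about 55% (limit read from the data); inconclusive means no clear call, values can overlap the other calls; inactive means the rest.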 Shown is part of a subset that was picked to be rich in actives.

experiment: LAMP-1 surface exposure blockers, TALL-104 cells – cell-based, flow cytometry, MLPCN library, primary screen (AID 651702); conditions: TALL-104 LAMP-1 surface exposure, at 10 µM, active compounds read high, cells stimulated with thapsigargin and PMA

SMILES | inhibition
CCOc1ccc(OCC)c(NC(=O)CSc2nnc(Cn3cnc4ccccc43)n2C)c1 | 0.1% (inactive)
COc1ccc(-c2csc(Nc3ccc(O)cc3)n2)cc1 | 67.8% (active)
COc1ccc(C2(c3ccc(OC)cc3)NC(=O)N(CC(=O)Nc3cc(C)on3)C2=O)cc1 | 5.1% (inactive)
CN(c1ccccc1)S(=O)(=O)c1ccc(C(=O)NCCc2ccccc2)cc1 | 70.8% (active)
COc1ccc(Oc2cn[nH]c2-c2ccc(OC)cc2O)cc1 | 60.1% (active)
CC(C)N1C(=O)c2ccccc2NC(=O)C1C(=O)NCc1cccs1 (stereo not drawn) | 16.2% (inactive)
COc1ccccc1C1=Nc2cccc3cccc(c23)N1 | 65.7% (active)
CN1CCN(NC(=O)Nc2ccc(Br)cc2)CC1 | -2% (inactive)
CC(C)(C)n1nc2c(c1NC(=O)c1cc3ccccc3o1)CSC2 | 0% (inactive)
Cc1ccc(NC(=O)c2cc(-c3ccc(C)o3)nc3ccccc23)nc1 | 71.4% (active)
CCOc1cc(CN2CCCC(CO)(Cc3ccc(F)cc3F)C2)ccc1OC (stereo not drawn) | 11.4% (inactive)
CCC(C)CN1C(=O)CN(S(C)(=O)=O)CC1(C)C(=O)Nc1ccc2c(c1)OCCO2 (stereo not drawn) | -2% (inactive)
O=C(CS(=O)(=O)c1cn(Cc2ccc(Cl)cc2)c2ccccc12)N1CCOCC1 | -1.9% (inactive)
CN(C)C(CNC(=O)c1ccc(OCc2cn3ccccc3n2)cc1)c1ccco1 (stereo not drawn) | -4.3% (inactive)
Cn1c(SCc2nc3ccccc3s2)nnc1-c1ccc2c(c1)OCO2 | -6.5% (inactive)
Cc1cnc(C(=O)OCC(=O)N2CCc3ccccc32)cn1 | 0.3% (inactive)
CCn1c(O)c2ccc(C(=O)N=NC(=O)c3cccnc3)cc2c1O | -0.4% (inactive)
COc1ccc(CCNC(=O)C2CC3Cn4c(nc5cc(C)c(C)cc54)C3N2C)cc1 (stereo not drawn) | 60.3% (active)
Cc1c(NC(=O)c2cc(-c3ccc(Cl)s3)nc3ccccc23)c(=O)n(-c2ccccc2)n1C | 8.8% (inactive)
COc1ccc(-c2oc3ncnc(NCCCO)c3c2-c2ccc(OC)cc2)cc1 | 70.3% (active)
CN(C(=O)c1cccc(NC(=O)Cc2ccc(NC(=O)C3CCCN(C(=O)C4CCCC4)C3)cc2)c1)C1CCC1 (stereo not drawn) | -0.4% (inactive)
Cc1cccc(NC(=O)C2CC(=O)OC23CCCC3)c1 (stereo not drawn) | 3.1% (inactive)
CCN(CC)CCCC(C)n1c2nc(=O)[nH]c(=O)c-2nc2cc(Cl)ccc21 (stereo not drawn) | -0.7% (inactive)
Nc1nnc(SCC(=O)OCc2ccc(Cl)c(Cl)c2)s1 | -1.6% (inactive)
COc1ccc2c(c1)c(=Cc1ccc(N(C)C)cc1)c1cc(-c3ccccc3)[n+](C)n12 | 95.4% (active)

SMILES | inhibition
CC1CCCN(CC(=O)Nc2cc(Cl)ccc2Oc2ccccc2)C1 (stereo not drawn) | 96.4% (active)
CCOC(=O)C1CCN(Cc2c(C(=O)N3CCOCC3)nc3c(C)cccn23)CC1 | -2.4% (inactive)
CN(C)CCNC(=O)c1cccc(-c2cnc3c(NC=O)cc(-c4cccc(C(F)(F)F)c4)cn23)c1 | 39.3% (inactive)
CCc1sc(C(=O)N2CCN(CC(=O)Nc3cccc(F)c3)CC2)cc1C | -5.4% (inactive)
Cc1ccc(S(=O)(=O)NC(C(=O)N2CCOCCOCCOCCOCC2)c2ccccc2)cc1 (stereo not drawn) | -7% (inactive)
COc1cc(Br)c(-c2sc(Nc3ccccc3)n[n+]2-c2ccccc2)cc1OC | -3.6% (inactive)
Cc1cccc(C(=O)NNC(=O)CSc2nnc(C(C)C)n2C)c1 | -2.9% (inactive)
CNc1nc2c(C)cccn2c(=O)c1C=Nc1ccc(OC)cc1 | -1.8% (inactive)
COc1ccc(CC(N)c2csc(NC(=O)Cc3ccccc3)n2)cc1 (stereo not drawn) | -2.9% (inactive)
CCOC(=O)[C@H]1[C@H]2COc3cc(OC)ccc3[C@@H]2N2C(=O)N(c3ccc(Br)cc3)C(=O)[C@@]12C | -15.5% (inactive)
CCCCN1C(=O)/C(=C(/C#N)C(N)=O)c2ccccc21 | -1.7% (inactive)
CCOc1ccc(CN2CCN(Cc3c[nH]c4ccccc34)CC2)cc1 | 35.2% (inactive)
O=C(O[C@@H]1[C@H](Cc2ccccc2)NS(=O)(=O)[C@H]2C[C@@H]3C=C[C@]12O3)c1ccccc1Br | -3.7% (inactive)
CCOc1ccc(CCNC(=O)C2CCN(c3ccc(N4CCOCC4)nn3)CC2)cc1OCC | -0.7% (inactive)
COc1ccc(CC(N)c2csc(NC(=O)Nc3ccc(C(C)C)cc3)n2)cc1 (stereo not drawn) | 67.4% (active)
Nc1c(C(=O)c2cccs2)sc2nsc(SCCN3CCCCC3)c12 | 94.6% (active)
O=C(Cc1coc2ccc3ccccc3c12)NCc1cccs1 | -2.5% (inactive)
COc1ccc(C(=O)NCC2CCCO2)cc1S(=O)(=O)NCc1ccc(Cl)cc1 (stereo not drawn) | -5.7% (inactive)
COC(=O)C1=C(C(=O)OC)C(c2cc([N+](=O)[O-])ccc2O)c2sc(=O)[nH]c2S1 (stereo not drawn) | 7.4% (inactive)
COc1ccc(C2C(C(C)=O)=C(O)C(=O)N2CCc2c[nH]c3ccccc23)cc1 (stereo not drawn) | 0.4% (inactive)
O=C(O)C1CCN(c2ccc([N+](=O)[O-])cc2[N+](=O)[O-])CC1 | -1.4% (inactive)
CCCCCn1nnnc1C1c2ccccc2C(=O)N1Cc1ccco1 (stereo not drawn) | -4% (inactive)
CC(CC(=O)Nc1cc(C(F)(F)F)ccc1Cl)c1ccccc1 (stereo not drawn) | 83.7% (active)
COc1cc(NC(=O)C2CC(c3ccccc3O)=NO2)c(OC)cc1Cl (stereo not drawn) | -9.5% (inactive)
O=C(COc1coc(CN2CCN(c3ccccc3)CC2)cc1=O)Nc1ccccc1F | 10.5% (inactive)

SMILES | inhibition
COc1cccc(CNc2nc(C(F)(F)F)nc3ccccc23)c1 | 65.7% (active)
COc1ccc2c(c1)c(C(=O)N/N=C/c1cccs1)c(C)n2C | 0.8% (inactive)
COc1ccc(S(=O)(=O)N2CCN(CC(=O)N3c4ccccc4CC3C)CC2)cc1OC (stereo not drawn) | 6.4% (inactive)
CCCCCCCCCCOC(=O)Cn1c(COc2cccc(OC)c2)[n+](C)c2ccccc21 | 63.4% (active)
Cc1ccc(C(=O)O)cc1-c1ccc(/C=C2\SC(=O)N(CC(=O)Nc3ccc4c(c3)OCO4)C2=O)o1 | -0.4% (inactive)
Cc1nc(C(=O)Nc2ccc(Cl)cc2)sc1C1(C)CC(c2ccccc2)=NO1 (stereo not drawn) | 1.2% (inactive)
CC1(C(=O)NCc2ccccc2)CSCC(=O)N1CCCN1CCOCC1 (stereo not drawn) | 4.3% (inactive)
Cc1cc(C)cc(NC(=S)NCCCN2CCOCC2)c1 | -0.8% (inactive)
CCOc1cc(/C=N/NC(=O)c2c(C)nc3ccc(Cl)cn23)ccc1O | 3.8% (inactive)
COc1cc2c(cc1OC)C(c1ccccc1Br)NC(=O)C2 (stereo not drawn) | 1.4% (inactive)
COc1ccc(NC(=O)C2=CC(c3ccc(OC)c(OC)c3)=NS(=O)(=O)N2C)cc1 | -5.8% (inactive)
O=C(Nc1ccc(C(=O)O)cc1)/C(=C\c1ccccc1)NC(=O)c1ccc(Br)cc1 | 9.3% (inactive)
CC(CCc1ccccc1)NC(=O)COC(=O)c1ccc(F)cc1 (stereo not drawn) | 6% (inactive)
CCCCNC(=O)C[C@@H]1C[C@@]2(C(=O)OC)CC(C)(C)CC=C2N(Cc2ccco2)C1=O | -4.4% (inactive)
O=C(c1n[nH]c2c1CCC2)N1CCCC(Nc2cccc(F)c2)C1 (stereo not drawn) | -7.9% (inactive)
COc1ccc(C2OC(CCc3ccccc3)Cc3[nH]c(=S)[nH]c(=O)c32)cc1 (stereo not drawn) | -3% (inactive)
O=C(COC(=O)/C=C/c1cccc(Cl)c1)NCc1cccs1 | 18.2% (inactive)
O=C(CN1C(=O)NC2(CCCCCC2)C1=O)NCc1cccs1 | -5.2% (inactive)
COc1ccc(S(=O)(=O)N2CCN(CC(=O)N3CCNC3=O)CC2)cc1OC | -0.1% (inactive)
CCOc1ccc(S(=O)(=O)N2CCN=C2Cc2ccccc2)cc1C | 1.2% (inactive)
CCCCc1ccc(NC(=S)NCCCN2CCOCC2)cc1 | 67% (active)
CC1CCN(c2ccc([N+](=O)[O-])cc2C(N)=O)CC1 | 60.4% (active)
Cc1ccccc1C(OCC(O)CN1CCCCC1CCO)c1ccccc1 (stereo not drawn) | -0.9% (inactive)
COc1ccc(-c2cc(NC=O)c3ncc(-c4ccccc4)n3c2)cc1OC | 81.8% (active)
CCN1CCN(CCNC(=O)c2ccc3c(c2)NC(=O)/C(=C\c2cccc(Cl)c2)S3)CC1 | 10.1% (inactive)

SMILES | inhibition
CSc1nc2sc3c(c2c(=O)[nH]1)CCc1ccccc1-3 | -6.9% (inactive)
CCCCn1nnnc1C1(C)CCC(=O)N1Cc1ccc(OC)c(OC)c1 (stereo not drawn) | -1.7% (inactive)
CCOC(=O)Cc1csc(NC(=O)CSc2nnc(-c3cccnc3)n2Cc2ccco2)n1 | 1% (inactive)
CCc1ccc(C2N3CC4([N+](=O)[O-])CN2CC([N+](=O)[O-])(C3)C4(C)C)cc1 (stereo not drawn) | -2% (inactive)
CC(Oc1ccccc1)C(=O)Nc1c2c(nn1-c1ccccc1)CS(=O)C2 (stereo not drawn) | -4% (inactive)
CCCCCn1nnnc1-c1nc2cc3ccccc3cc2[nH]c1=O | 56.3% (active)
CC(C)Cn1c(N)c(C(=O)NCc2cccs2)c2nc3ccccc3nc21 | 59.6% (active)
CC(=O)c1cnc(SCC(=O)O)nc1C | -1% (inactive)
CCc1ccc(NC(=O)CS(=O)CC(=O)NCCCc2ccccc2)cc1 (stereo not drawn) | -1.4% (inactive)
O=C(NCc1ccccc1)c1onc(CSc2nc3ccccc3[nH]2)c1C(=O)NCc1ccccc1 | -2.7% (inactive)
Cc1cccc(N2CCC(NCc3c(C(=O)N4CCCCC4)nc4c(C)cccn34)CC2)c1 | 60.5% (active)
CCOc1ccc(NS(=O)(=O)c2ccc(C(=O)NCC(c3ccccc3OC)N3CCCC3)cc2)cc1 (stereo not drawn) | -1.8% (inactive)
O=C(NCC1CCCO1)C(C(=O)c1ccccc1)n1cc(Cl)ccc1=O (stereo not drawn) | 1.4% (inactive)
CCCCN(CCCC)CC(O)Cn1c2ccccc2c(=O)c2ccccc21 (stereo not drawn) | 11.9% (inactive)
CSc1nc2nc(-c3cccc(C(F)(F)F)c3)ccn2n1 | -1.7% (inactive)
COc1ccc(-c2cc(C(=O)N(C)Cc3ccccc3)c3ccccc3n2)cc1 | 74.5% (active)
CCCCCNC(=O)C(c1ccc(OC)cc1)n1c(=O)c(-c2ccccc2)nc2ccccc21 (stereo not drawn) | 5.5% (inactive)
Cc1cnc(C(=O)OCC(=O)NCCCc2ccccc2)cn1 | -0.1% (inactive)
Cc1ccc(N(C(=O)CNC(=O)c2ccco2)C(C(=O)NC2CCCC2)c2ccncc2)cc1 (stereo not drawn) | -16.9% (inactive)
CCOC(=O)C1(CCOC)CCN(Cc2cc3ccccc3s2)CC1 | 0.4% (inactive)
N#Cc1ccc(C(C(=O)NCc2ccccc2)n2c(=O)c(-c3ccco3)nc3ccccc32)cc1 (stereo not drawn) | 1.3% (inactive)
Brc1ccccc1C1N=C(c2ccccc2)NO1 (stereo not drawn) | -3.5% (inactive)
CCN1C(=O)[C@H]2[C@@H](c3ccc(-c4ccc(OC)cc4)cc3)N[C@@](Cc3ccccc3)(C(=O)OC)[C@H]2C1=O | -2.6% (inactive)
